“And” between values parts separate entries of the source, which are not always exact repeats. Identical values can stand only once. Records with an inconclusive call do not appear. A structure can be active in one record and inactive in another. The source made the active and inactive calls. Rule for the calls: active = hit-call score of the fitted dose curve at least 0.9, where 1 is the maximum; inconclusive = response in the unintended direction; inactive = score below 0.9.
What follows are molecules tested against Estrogen receptor (Homo sapiens) (UniProt P03372) (assay: NVS_NR_hER: NovaScreen (NVS) Nuclear Receptor Binding Assay for human Estrogen Receptor (ER) (AID 2283348)).
Chain of Estrogen receptor (Homo sapiens) (P03372 whole entry, looked up): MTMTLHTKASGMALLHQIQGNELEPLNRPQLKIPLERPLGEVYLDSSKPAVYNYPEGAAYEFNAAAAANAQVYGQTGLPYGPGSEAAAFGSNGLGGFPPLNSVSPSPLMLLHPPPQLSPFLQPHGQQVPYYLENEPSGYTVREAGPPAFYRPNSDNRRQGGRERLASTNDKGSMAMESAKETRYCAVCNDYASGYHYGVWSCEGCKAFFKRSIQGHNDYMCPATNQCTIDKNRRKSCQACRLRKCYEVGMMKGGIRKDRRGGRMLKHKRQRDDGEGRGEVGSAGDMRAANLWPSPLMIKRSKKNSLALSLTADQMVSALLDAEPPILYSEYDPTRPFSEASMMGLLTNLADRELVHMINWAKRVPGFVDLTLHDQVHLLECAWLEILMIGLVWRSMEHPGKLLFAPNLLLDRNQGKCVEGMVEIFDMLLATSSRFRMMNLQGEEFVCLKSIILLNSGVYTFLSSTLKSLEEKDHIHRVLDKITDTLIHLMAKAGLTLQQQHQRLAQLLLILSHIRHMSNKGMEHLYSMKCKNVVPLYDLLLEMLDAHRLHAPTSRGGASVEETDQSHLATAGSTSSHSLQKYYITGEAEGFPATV
Procedure: NVS_NR_hER is a biochemical, single-readout assay that uses extracted gene-proteins from MCF7 in a cell-free assay. Measurements were taken 18 hours after chemical dosing in a 96-well plate.NVS_NR_hER is one of one assay component(s) measured or calculated from the NVS_NR_hER assay. It is designed to make measurements of radioligand binding, a form of binding reporter, as detected with scintillation counting signals by Lysate-based radiodetection technology.Data from the assay component NVS_NR_hER was analyzed into 1 assay endpoint. This assay endpoint, NVS_NR_hER, was analyzed in the positive analysis fitting direction relative to DMSO as the negative control and baseline of activity. Using a type of binding reporter, loss-of-signal activity can be used to understand changes in the binding as they relate to the gene ESR1. Furthermore, this assay endpoint can be referred to as a primary readout, because the performed assay has only produced 1 assay endpoint. To generalize the intended target to other relatable targets, this assay endpoint is annotated to the nuclear receptor intended target family, where the subfamily is steroidal.
Binding assays used specific radioligands (tritiated, iodinated) with non-radioactive competitive displacement ligands in agonist or antagonist protocols (as indicated) and various reference compounds and inhibitors to titrate specific binding to receptors and transporters. Most enzyme assays (CYPs, kinases, phosphatases, proteases, HDACs) used recombinant protein and specific substrates (fluorescence mostly, some colorimetric and radioactive) and inhibitors, followed by a biochemical separation of substrate and product. All assays for the biochemical HTS were initially run in duplicate at a single concentration (10 uM for CYP450 assays and 25 uM for all others). […] Each assay was run with positive and negative controls, and concurrent controls on every plate. The follow-up (secondary) screen tested active chemical-pairs in concentration series, as well as a few additional assays not tested in the primary screen, some selected negative inactives, and several cases re-run in the concentration series for confirmatory purposes.
With `Nn1cnnc1` the outcome was “inactive”. `CCCCCCCCCC[N+](C)(C)CCCCCCCCCC` was tested, and the AC50 was 39.1 µM (active). For `CC(C)(O)C(=O)Nc1ccc([N+](=O)[O-])c(C(F)(F)F)c1`, the outcome was “inactive”. `C[C@]12CCC(=O)C=C1CC[C@@H]1[C@@H]2CC[C@]2(C)C(=O)CC[C@@H]12` was tested, and the AC50 was 38.5 µM (active) and the outcome was “inactive”. With `Clc1ccc(C(c2ccccc2Cl)C(Cl)(Cl)Cl)cc1` (stereo not drawn) the outcome was “inactive”. For `CCC(=O)O[C@H]1CC[C@H]2[C@@H]3CCC4=CC(=O)CC[C@]4(C)[C@H]3CC[C@]12C`, the AC50 was 14 µM (active) and the outcome was “inactive”. With `Cc1ccc(O)c(C)c1` the outcome was “inactive”. For `CCCN(CCC)N=O`, the outcome was “inactive”. With `C=CC(=O)NCNC(=O)C=C` the outcome was “inactive”. In the case of `Cc1cc(-c2ccc(N)c(C)c2)ccc1N`, the AC50 is reported as 0.0153 µM (active) and the outcome is reported as “inactive”. For `C[C@]12CCC(=O)C=C1CC[C@@H]1[C@@H]2CC[C@@]2(C)[C@H]1CC[C@]2(C)O`, the AC50 was 6.34 µM (active) and 6.28 µM (active) and 6.19 µM (active). `ClC1=C(Cl)[C@]2(Cl)[C@@H]3[C@H]4C[C@H]([C@@H]5O[C@H]45)[C@@H]3[C@@]1(Cl)C2(Cl)Cl` was tested, and the outcome was “inactive”. `COc1ccc(O)c(C(C)(C)C)c1` was tested, and the outcome was “inactive”. With `CCCCCCCCCc1ccc(O)cc1` the outcome was “inactive”. `Nc1ccc(-c2ccc(N)cc2)cc1` was tested, and the outcome was “inactive”. `CCOCCOC(C)=O` was tested, and the outcome was “inactive”. In the case of `CCOC(=O)C(O)(c1ccc(Cl)cc1)c1ccc(Cl)cc1`, the outcome is reported as “inactive”. In the case of `Cc1cccc([N+](=O)[O-])c1`, the outcome is reported as “inactive”. `O=NN(c1ccccc1)c1ccccc1` was tested, and the outcome was “inactive”. With `ClC1=C(Cl)[C@]2(Cl)[C@@H]3[C@@H](Cl)[C@H]4O[C@H]4[C@@H]3C1(Cl)C2(Cl)Cl` the outcome was “inactive”. `O=S(=O)(O)C(F)(F)C(F)(F)C(F)(F)C(F)(F)C(F)(F)C(F)(F)F` was tested, and the outcome was “inactive”. With `O=C(O)C(F)(F)C(F)(F)C(F)(F)C(F)(F)C(F)(F)C(F)(F)C(F)(F)C(F)(F)F` the outcome was “inactive”. For `c1ccc(-c2ccccc2)cc1`, the outcome was “inactive”. `ClC(Cl)=C(c1ccc(Cl)cc1)c1ccc(Cl)cc1` was tested, and the outcome was “inactive”. For `CC(c1ccc(O)cc1)(c1ccc(O)cc1)c1ccc(O)cc1`, the AC50 was 1.06 µM (active). `Cc1cc(O)ccc1Cl` was tested, and the AC50 was 16.1 µM (active). With `CO/C=C(/C(=O)OC)c1ccccc1COc1cccc(C(F)(F)F)n1` the outcome was “inactive”. `Oc1ccc(Cl)cc1Cl` was tested, and the outcome was “inactive”. With `O=C(O)C(F)(F)C(F)(F)C(F)(F)C(F)(F)C(F)(F)C(F)(F)C(F)(F)C(F)(F)C(F)(F)F` the outcome was “inactive”. With `ClC1=C(Cl)[C@]2(Cl)[C@@H]3[C@@H]4C[C@@H]([C@H]5O[C@@H]45)[C@@H]3[C@@]1(Cl)C2(Cl)Cl` the outcome was “inactive”.
